# Reference: PubChem BioAssay (NCI)
# Compounds without any hit were thinned out: in the full panel of roughly 79,000, 15% have a hit. Unmarked numbers belong to inactive results. The source made the active and inactive calls. Cut-off read from the data, not from the text of the source: active = growth inhibition above about 70%; inactive = the rest.
# Assays:
# [1] = NCI Yeast Anticancer Drug Screen. Data for the rad52 strain (AID 147);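 note: 0% = growth of vehicle-treated control cultures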; conditions: S. cerevisiae rad52 mutant growth inhibition, active compounds read high
# How it was run: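 Here a repair-compromised yeast strain receives each compound; its growth is then quantified and normalised to vehicle-only controls.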
# [2] = NCI Yeast Anticancer Drug Screen. Data for the wt1 strain (AID 149);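 note: 0% = growth of vehicle-treated wt1 cultures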; conditions: S. cerevisiae wt1 strain (SPY 50644) growth inhibition, active compounds read high
# How it was run: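 Using yeast strain wt1, compound-induced growth inhibition was determined against vehicle-treated cultures.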
# [3] = NCI Yeast Anticancer Drug Screen. Data for the rad50EPP+ strain (AID 151);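 note: 0% = growth of vehicle-treated control cultures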; conditions: S. cerevisiae rad50 mutant strain, active compounds read high
# How it was run: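 Read-out is yeast growth inhibition relative to vehicle; cells used were the rad50EPP+ strain.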
# [4] = NCI Yeast Anticancer Drug Screen. Data for the rad50 strain (AID 155);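 note: 0% = growth of vehicle-only cultures of the same strain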; conditions: S. cerevisiae rad50 strain growth inhibition, active compounds read high
# How it was run: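 Relative growth inhibition (compound vs vehicle) was measured in yeast with a defined repair-gene alteration.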
# [5] = NCI Yeast Anticancer Drug Screen. Data for the mec2-1 strain (AID 157); conditions: S. cerevisiae mec2-1 strain, active compounds read high
# How it was run: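 Using mec2-1 yeast: add compound, measure growth, express inhibition versus vehicle-treated cultures.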
# [6] = NCI Yeast Anticancer Drug Screen. Data for the rad14 strain (AID 159);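 note: 0% = growth of vehicle-treated control cultures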; conditions: S. cerevisiae rad14 strain growth inhibition, active compounds read high
# How it was run: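 Screen for anticancer potential: a yeast strain altered in DNA damage repair is grown with compound, and reduced growth is quantified against vehicle controls.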
# [7] = NCI Yeast Anticancer Drug Screen. Data for the sgs1 mgt1 strain (AID 161);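 note: 0% = growth of cultures given vehicle only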; conditions: S. cerevisiae sgs1 mgt1 strain, active compounds read high
# How it was run: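 This yeast growth screen uses a strain with defined DNA-repair lesions; compound-treated growth is compared with vehicle-treated growth.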
# [8] = NCI Yeast Anticancer Drug Screen. Data for the CLN2oe strain (AID 163);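 note: 0% = growth of vehicle-only control cultures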; conditions: S. cerevisiae CLN2oe strain, active compounds read high
# How it was run: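 Whole-cell yeast growth assay. A strain engineered for altered cell-cycle control received compound, and inhibition relative to vehicle-treated cultures was recorded.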
# [9] = NCI Yeast Anticancer Drug Screen. Data for the cln2 rad14 strain (AID 165);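 note: 0% = growth equal to vehicle treated cultures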; conditions: S. cerevisiae cln2 rad14 strain, active compounds read high
# How it was run: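 Yeast strain cln2 rad14, bearing defects in cell cycle control and DNA repair, serves as the test system; values reflect growth inhibition compared with vehicle.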
# [10] = NCI Yeast Anticancer Drug Screen. Data for the bub3 strain (AID 167); conditions: S. cerevisiae bub3 mutant strain, active compounds read high
# How it was run: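 Screening used yeast with an engineered genetic alteration affecting cell cycle control. Compound-exposed cultures were compared with vehicle cultures, and reduced growth was taken as inhibition.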
# [11] = NCI Yeast Anticancer Drug Screen. Data for the wt2 strain (AID 169);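 note: 0% = growth of vehicle-treated yeast cultures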; conditions: S. cerevisiae wt2 strain growth inhibition, active compounds read high
# How it was run: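 Treated yeast vs. vehicle-treated yeast: growth inhibition determined.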
# [12] = NCI Yeast Anticancer Drug Screen. Data for the sgs1 strain (AID 173);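 note: 0% = growth of vehicle-only control cultures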; conditions: S. cerevisiae sgs1 mutant, active compounds read high
# How it was run: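 A genetically defined yeast mutant is incubated with the test compound, and its growth is compared to that of the same strain given vehicle.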
# [13] = NCI Yeast Anticancer Drug Screen. Data for the mlh1 rad18 strain (AID 175); conditions: S. cerevisiae mlh1 rad18 strain growth inhibition, active compounds read high
# How it was run: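 Steps: expose repair-defective yeast to compound; measure growth; express inhibition against vehicle-treated controls.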
# [14] = NCI Yeast Anticancer Drug Screen. Data for the rad18 strain (AID 177); conditions: S. cerevisiae rad18 mutant growth inhibition, active compounds read high
# How it was run: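 Measured value is growth inhibition of a yeast strain bearing a DNA repair alteration, referenced to vehicle-treated cells.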
# [15] = at 5.0 µM (retest, dose inferred, filed as 0.5)
# [16] = at 50.0 µM (retest, dose inferred, filed as 5.0)
compound,measurement,setting,value
CC(C)(Br)C(=O)/C=C/c1ccccc1,growth inhibition,[1]; at 1.2 µM,8%
same,growth inhibition,[1]; at 3.7 µM,21%
same,growth inhibition,[1]; at 11.0 µM,47%
same,growth inhibition,[1]; at 33.0 µM,73% (active)
same,growth inhibition,[1]; at 100.0 µM,91% (active)
same,growth inhibition,[2]; at 1.2 µM,3%
same,growth inhibition,[2]; at 3.7 µM,9%
same,growth inhibition,[2]; at 11.0 µM,9%
same,growth inhibition,[2]; at 33.0 µM,10%
same,growth inhibition,[2]; at 100.0 µM,17%
same,growth inhibition,[3]; at 1.2 µM,21%
same,growth inhibition,[3]; at 3.7 µM,51%
same,growth inhibition,[3]; at 11.0 µM,76% (active)
same,growth inhibition,[3]; at 33.0 µM,88% (active)
same,growth inhibition,[3]; at 100.0 µM,95% (active)
same,growth inhibition,[4]; at 1.2 µM,6%
same,growth inhibition,[4]; at 3.7 µM,11%
same,growth inhibition,[4]; [15],15%
same,growth inhibition,[4]; at 11.0 µM,26%
same,growth inhibition,[4]; at 33.0 µM,34%
same,growth inhibition,[4]; [16],93% (active)
same,growth inhibition,[4]; at 50.0 µM,88.3% (active)
same,growth inhibition,[4]; at 100.0 µM,60%
same,growth inhibition,[5]; at 1.2 µM,5%
same,growth inhibition,[5]; at 3.7 µM,7%
same,growth inhibition,[5]; [15],-14%
same,growth inhibition,[5]; at 11.0 µM,17%
same,growth inhibition,[5]; at 33.0 µM,28%
same,growth inhibition,[5]; [16],89% (active)
same,growth inhibition,[5]; at 50.0 µM,95.7% (active)
same,growth inhibition,[5]; at 100.0 µM,48%
same,growth inhibition,[6]; at 1.2 µM,6%
same,growth inhibition,[6]; at 3.7 µM,14%
same,growth inhibition,[6]; at 11.0 µM,27%
same,growth inhibition,[6]; at 33.0 µM,59%
same,growth inhibition,[6]; at 100.0 µM,97% (active)
same,growth inhibition,[7]; [15],68%
same,growth inhibition,[7]; [16],92% (active)
same,growth inhibition,[7]; at 50.0 µM,91.3% (active)
same,growth inhibition,[8]; at 1.2 µM,-4%
same,growth inhibition,[8]; at 3.7 µM,-3%
same,growth inhibition,[8]; at 11.0 µM,-5%
same,growth inhibition,[8]; at 33.0 µM,4%
same,growth inhibition,[8]; at 100.0 µM,19%
same,growth inhibition,[9]; [15],3%
same,growth inhibition,[9]; [16],87% (active)
same,growth inhibition,[9]; at 50.0 µM,97.2% (active)
same,growth inhibition,[10]; at 1.2 µM,-3%
same,growth inhibition,[10]; at 3.7 µM,-7%
same,growth inhibition,[10]; [15],-16%
same,growth inhibition,[10]; at 11.0 µM,-7%
same,growth inhibition,[10]; at 33.0 µM,-2%
same,growth inhibition,[10]; [16],63%
same,growth inhibition,[10]; at 50.0 µM,22.1%
same,growth inhibition,[10]; at 100.0 µM,7%
same,growth inhibition,[11]; at 1.2 µM,0%
same,growth inhibition,[11]; at 3.7 µM,3%
same,growth inhibition,[11]; at 11.0 µM,6%
same,growth inhibition,[11]; at 33.0 µM,10%
same,growth inhibition,[11]; at 100.0 µM,18%
same,growth inhibition,[12]; at 1.2 µM,24%
same,growth inhibition,[12]; at 3.7 µM,50%
same,growth inhibition,[12]; at 11.0 µM,66%
same,growth inhibition,[12]; at 33.0 µM,70% (active)
same,growth inhibition,[12]; at 100.0 µM,80% (active)
same,growth inhibition,[13]; [15],74% (active)
same,growth inhibition,[13]; [16],95% (active)
same,growth inhibition,[13]; at 50.0 µM,71.9% (active)
same,growth inhibition,[14]; at 1.2 µM,94% (active)
same,growth inhibition,[14]; at 3.7 µM,95% (active)
same,growth inhibition,[14]; at 11.0 µM,96% (active)
same,growth inhibition,[14]; at 33.0 µM,96% (active)
same,growth inhibition,[14]; at 100.0 µM,97% (active)
O=C1C2=C(c3ccccc31)C(c1ccccc1)N1C(=O)CSC1=N2 (stereo not drawn),growth inhibition,[1]; at 1.2 µM,12%
same,growth inhibition,[1]; at 3.7 µM,15%
same,growth inhibition,[1]; at 11.0 µM,25%
same,growth inhibition,[1]; at 33.0 µM,31%
same,growth inhibition,[1]; at 100.0 µM,73% (active)
same,growth inhibition,[2]; at 1.2 µM,10%
same,growth inhibition,[2]; at 3.7 µM,3%
same,growth inhibition,[2]; at 11.0 µM,15%
same,growth inhibition,[2]; at 33.0 µM,22%
same,growth inhibition,[2]; at 100.0 µM,54%
same,growth inhibition,[3]; at 1.2 µM,9%
same,growth inhibition,[3]; at 3.7 µM,2%
same,growth inhibition,[3]; at 11.0 µM,5%
same,growth inhibition,[3]; at 33.0 µM,33%
same,growth inhibition,[3]; at 100.0 µM,23%
same,growth inhibition,[4]; at 1.2 µM,-1%
same,growth inhibition,[4]; at 3.7 µM,2%
same,growth inhibition,[4]; [15],14%
same,growth inhibition,[4]; at 11.0 µM,12%
same,growth inhibition,[4]; at 33.0 µM,30%
same,growth inhibition,[4]; [16],44%
same,growth inhibition,[4]; at 50.0 µM,58.2%
same,growth inhibition,[4]; at 100.0 µM,74% (active)
same,growth inhibition,[5]; at 1.2 µM,5%
same,growth inhibition,[5]; at 3.7 µM,10%
same,growth inhibition,[5]; [15],-9%
same,growth inhibition,[5]; at 11.0 µM,10%
same,growth inhibition,[5]; at 33.0 µM,8%
same,growth inhibition,[5]; [16],16%
same,growth inhibition,[5]; at 50.0 µM,45%
same,growth inhibition,[5]; at 100.0 µM,73% (active)
same,growth inhibition,[6]; at 1.2 µM,-21%
same,growth inhibition,[6]; at 3.7 µM,-17%
same,growth inhibition,[6]; at 11.0 µM,-20%
same,growth inhibition,[6]; at 33.0 µM,6%
same,growth inhibition,[6]; at 100.0 µM,74% (active)
same,growth inhibition,[7]; [15],11%
same,growth inhibition,[7]; [16],44%
same,growth inhibition,[7]; at 50.0 µM,59.6%
same,growth inhibition,[8]; at 1.2 µM,14%
same,growth inhibition,[8]; at 3.7 µM,4%
same,growth inhibition,[8]; at 11.0 µM,9%
same,growth inhibition,[8]; at 33.0 µM,-3%
same,growth inhibition,[8]; at 100.0 µM,54%
same,growth inhibition,[9]; [15],-11%
same,growth inhibition,[9]; [16],26%
same,growth inhibition,[9]; at 50.0 µM,38.7%
same,growth inhibition,[10]; at 1.2 µM,-2%
same,growth inhibition,[10]; at 3.7 µM,17%
same,growth inhibition,[10]; [15],-31%
same,growth inhibition,[10]; at 11.0 µM,15%
same,growth inhibition,[10]; at 33.0 µM,79% (active)
same,growth inhibition,[10]; [16],92% (active)
same,growth inhibition,[10]; at 50.0 µM,87.2% (active)
same,growth inhibition,[10]; at 100.0 µM,92% (active)
same,growth inhibition,[11]; at 1.2 µM,2%
same,growth inhibition,[11]; at 3.7 µM,7%
same,growth inhibition,[11]; at 11.0 µM,28%
same,growth inhibition,[11]; at 33.0 µM,44%
same,growth inhibition,[11]; at 100.0 µM,82% (active)
